PubChem BioAssay (NCI)
The panel holds about 83,000 compounds, 20% with a hit somewhere; the sample as a whole holds those more often.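 A percent growth of 40 corresponds to 60% growth inhibition; 0 means no net growth; -100 means all cells died. Active threshold: below 10.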 Unmarked numbers belong to inactive results. Active and inactive are the calls of the source.

Tests used:
Assay in all cases: NCI-60 one-dose screen, 48 h (100 = growth as untreated, 0 = no growth, -100 = all killed)
Conditions in all cases: 10 µM unless noted
NCI-H23 lung = tested on: NCI-H23 lung
NCI-H226 lung = tested on: NCI-H226 lung
NCI-H322M lung = tested on: NCI-H322M lung
HOP-62 NSCLC = tested on: HOP-62 NSCLC
NCI-H460 lung = tested on: NCI-H460 lung
HOP-92 NSCLC = tested on: HOP-92 NSCLC
NCI-H522 lung = tested on: NCI-H522 lung
A549/ATCC NSCLC = tested on: A549/ATCC NSCLC
786-0 renal = tested on: 786-0 renal
DU-145 prostate = tested on: DU-145 prostate
K-562 leukemia = tested on: K-562 leukemia
MALME-3M melanoma = tested on: MALME-3M melanoma
MDA-MB-231 breast = tested on: MDA-MB-231 breast
RXF 393 renal = tested on: RXF 393 renal
SF-268 CNS = tested on: SF-268 CNS
SF-295 CNS = tested on: SF-295 CNS
SF-539 CNS = tested on: SF-539 CNS
UACC-257 melanoma = tested on: UACC-257 melanoma
M14 melanoma = tested on: M14 melanoma

Structure (SMILES) | growth (NCI-H23 lung) | growth (NCI-H226 lung) | growth (NCI-H322M lung) | growth (HOP-62 NSCLC) | growth (NCI-H460 lung) | growth (HOP-92 NSCLC) | growth (NCI-H522 lung) | growth (A549/ATCC NSCLC) | growth (786-0 renal) | growth (DU-145 prostate) | growth (K-562 leukemia) | growth (MALME-3M melanoma) | growth (MDA-MB-231 breast) | growth (RXF 393 renal) | growth (SF-268 CNS) | growth (SF-295 CNS) | growth (SF-539 CNS) | growth (UACC-257 melanoma) | growth (M14 melanoma)
O=C(CC12CC3CC(CC(C3)C1)C2)NCCOCCOCCOCCNC(=O)c1cc2c(o1)C(=O)c1ccccc1C2=O | -47.6% (active) | -73.6% (active) | -78.7% (active) | -49.7% (active) | -71.5% (active) | 27.6% | -45.6% (active) | -41.2% (active) | -5.36% (active) | -95.6% (active) | 2.13% (active) | -96.3% (active) | -0.382% (active) | -51.3% (active) | -3.17% (active) | -90.1% (active) | -90.4% (active) | -80.7% (active) | -76.2% (active)
COc1ccc(-c2cc(-c3cc(OC)ccc3OC)[nH]c(=O)c2C#N)cc1 | 64.3% | 69.5% | 91.7% | 48.1% | 32.4% | 55.3% | 16.7% | 46.3% | 63.5% | 74.2% | 25.4% | 52.4% | 55.4% | 71.1% | 60.3% | 31% | 50.3% | 59.3% | 29.1%
Cc1cc(C(c2ccccc2)c2ccccc2)ccc1NS(=O)(=O)c1ccccc1 | 86.2% | 102% | 119% | 110% | 93.2% | 95.8% | 83.7% | 87.9% | 102% | 102% | 65.1% | 130% | 88.5% | 102% | 85.9% | 109% | 98.4% | 118% | 108%
CC(C)c1ccc(C(=O)OC(=O)c2ccc(C(C)C)cc2)cc1 | 86.4% | 97.9% | 88.8% | 86.2% | 96.3% | 87.8% | 85.3% | 103% | 95.8% | 119% | 74.7% | 86.3% | 116% | 98.5% | 103% | 98.9% | 108% | 105% | 94.5%
O=C1C2=C(CCN(Cc3ccccc3)C2)N2CCN=C2N1Cc1ccc(C(F)(F)F)cc1 | 31% | 25.9% | 37.8% | 31% | 14.7% | 18.8% | 19.9% | 27.6% | 48.8% | 33% | 29.4% | 30.4% | -9.28% (active) | 54% | 39.2% | -10.8% (active) | 40.8% | 15.5% | 37.2%
Cn1c(NCCc2ccc(O)c(O)c2)nc2c1c(=O)n(Cc1ccc(Cl)cc1)c(=O)n2C | 79.1% | 84.5% | 77.2% | 88.5% | 96.9% | 47.1% | -10.7% (active) | 104% | 92.1% | 87.3% | 77.1% | 82.3% | 52.3% | 73.2% | 72.4% | 103% | 82.7% | 117% | 78.8%
COc1ccc(C(=O)/C=C/C23c4ccccc4C(c4ccccc42)C2C(=O)NC(=O)C23)cc1 (stereo unspecified) | 88.1% | 99.7% | 92.4% | 96.4% | 96.2% | 103% | 87% | 90.7% | 103% | 97.4% | 86.3% | 98% | 94.9% | 95.9% | 90.5% | 106% | 89.9% | 89.4% | 105%
CCn1c(Sc2nnc(NC(=O)CCN3CCCC3)s2)nc2c1c(=O)n(C)c(=O)n2C | 106% | 103% | 105% | 103% | 112% | 107% | 86.8% | 99.3% | 106% | 104% | 102% | 107% | 103% | 110% | 102% | 107% | 98.4% | 102% | 107%
N#Cc1c(-c2ccccc2)nc(SCC2CO2)nc1N1CCOCC1 (stereo unspecified) | 71.4% | 75% | 65.8% | 54.3% | 67.6% | 18.3% | 57.9% | 83.8% | 65.5% | 87.5% | 97.4% | 25.7% | 71.4% | 31.5% | 69.7% | 9.14% (active) | 85.6% | 69.2% | 84%
[2H]c1nc(Nc2ncc(F)c(-c3cc(F)c4nc(C)n(C(C)C)c4c3)n2)c([2H])c([2H])c1CN1CCN(C([2H])([2H])C([2H])([2H])[2H])CC1 | 50.6% | 49.1% | 44.6% | 47% | 53.1% | 66.9% | 58.1% | 38.8% | 39% | 66.2% | 49.6% | 79.5% | 65.2% | 1.53% (active) | 64.5% | 57.8% | 72.1% | 52.3% | 47.5%
COc1cccc(-c2nc3sccn3c2-c2ccnc(NCCNS(=O)(=O)c3c(Cl)cccc3Cl)c2)c1 | 60.2% | 57.4% | 87.4% | 88.4% | 61% | 43% | 60.5% | 47.1% | 62.6% | 63% | 29.3% | 77.8% | 76.7% | 69.9% | 26.1% | 60.7% | 85.9% | 85.1% | 57.7%
COC(=O)c1ccc2oc(NC(=O)c3ccc(N4CCOCC4)c([N+](=O)[O-])c3)nc2c1 | 93% | 90.5% | 92.6% | 82.3% | 105% | 84.9% | 91% | 98.7% | 108% | 102% | 84.6% | 90.5% | 100% | 119% | 97.4% | 97.7% | 89.6% | 97.9% | 98.8%
Cc1ccc(/C(=N\N=C(N)N)c2ccccc2)cc1 | 16.6% | -4.14% (active) | 56.6% | -30.4% (active) | 2.74% (active) | 27.3% | -11.8% (active) | 16.9% | -70.3% (active) | 10.4% | 0.175% (active) | 61.8% | 2.26% (active) | 10.4% | 36.1% | 1.44% (active) | -24.2% (active) | 59% | -43.5% (active)
O=C1NC(=S)S/C1=C\N1N=C(c2ccc(Cl)cc2)CC1c1ccc(F)cc1 (stereo unspecified) | 91.3% | 83.9% | 99.1% | 103% | 95.8% | 104% | 76.1% | 84.1% | 94% | 98.5% | 59.8% | 83.7% | 80.9% | 73.8% | 85.9% | 92.4% | 89.5% | 107% | 87.7%
COc1cc(-c2cccc([N+](=O)[O-])c2)c(-c2nc(-c3ccccc3)c(-c3ccccc3)n2C2CC2)cc1OC | 68% | 62.5% | 71.9% | 92.6% | 55.5% | 34.6% | 44% | 44.7% | 73.3% | 87.1% | 32.6% | 74.2% | 72.4% | 69.1% | 77% | 42.7% | 88.5% | 56.8% | 40%
NC(=O)c1c(NC(=O)c2ccc(C(F)(F)F)cc2Cl)sc2c1CCC(=O)C2 | -7.98% (active) | -22.6% (active) | 14% | 1.14% (active) | 0.92% (active) | -61.7% (active) | -25.6% (active) | 9.42% (active) | 17.1% | 18.9% | -11.7% (active) | -24.7% (active) | -55.3% (active) | -39% (active) | -2.06% (active) | -27.2% (active) | -84.8% (active) | -22.4% (active) | -30.1% (active)
CCCCN1CCN(c2ccc3nc(-c4ccc5nc(-c6cc(OC)c(OC)c(OC)c6)[nH]c5c4)[nH]c3c2)CC1 | 82.9% | 77.6% | 86.4% | 61.4% | 83% | 49.9% | 52.8% | 105% | 50.6% | 91.6% | 30.8% | 21.1% | 78.9% | -43.4% (active) | 71.8% | 58.6% | 61.1% | 87.9% | 59%
CS(=O)(=O)c1ccc(N/N=C/c2c(-c3ccc(S(C)(=O)=O)cc3)[nH]c3ccc(F)cc23)cc1 | 41.6% | 67.2% | 45% | 28.1% | 12.8% | 16.3% | 27.6% | 44.7% | 15.9% | 39.9% | 10.5% | 10.7% | 29.6% | -10.9% (active) | 39.3% | -52.8% (active) | -19.8% (active) | 14.1% | 32.9%
O=C(Nc1ccccc1Cl)OCCN1CCOCC1 | 99.7% | 99% | 98.7% | 106% | 109% | 85.6% | 64.5% | 98.5% | 88.7% | 109% | 90.6% | 114% | 111% | 114% | 107% | 103% | 105% | 105% | 90.7%
COc1ccc(-c2cc(-c3cc(OC)ccc3O)[nH]c(=O)c2C#N)cc1 | 59.1% | 73.8% | 94.5% | 53.2% | 41.6% | 31.6% | 15.4% | 79.9% | 57.3% | 79.8% | 23.7% | 60.7% | 45% | 81.2% | 61.3% | 54% | 39.4% | 61% | 27%
C=C1C(=O)O[C@H]2[C@H]1CC/C(COC(=O)NCc1ccc(Cn3c(=O)sn(CCCCl)c3=O)cc1)=C\CC[C@@]1(C)O[C@@H]21 | 70.8% | 58.7% | 88.8% | 87.2% | 101% | -53.8% (active) | -89.7% (active) | 90.5% | 38.1% | 8.01% (active) | 0.0582% (active) | -57.1% (active) | 14.4% | -76.7% (active) | 44.5% | 101% | -7.17% (active) | 10.4% | 5.43% (active)
COc1ccc(Nc2ncc(Br)c(NCCCNC(=O)C3CCC3)n2)cc1 | 31% | 21.8% | 43.1% | 10.9% | 19.4% | 40% | 50.1% | 19.8% | 24.3% | 38.9% | 23% | 77.7% | -25.7% (active) | -41.2% (active) | 23.4% | 30.9% | 2.94% (active) | 74.3% | 55.2%
CCn1c(Sc2nnc(NC(=O)CSC(=S)N3CCCCC3)s2)nc2c1c(=O)n(C)c(=O)n2C | 91.3% | 86.6% | 101% | 87.1% | 101% | 81.1% | 38.1% | 78.1% | 92.4% | 98% | 43.6% | 71.5% | 103% | 86.2% | 96% | 83.9% | 97.7% | 94.4% | 67.9%
CNCCNc1nc2ccccc2c2c(=O)c3cc(F)ccc3oc12 | 64.8% | 68% | 43.8% | 44.2% | 55.8% | 33.3% | 58% | 50.8% | 53.1% | 48.6% | 56% | 86.3% | 39.2% | 59.2% | 58.2% | 75.4% | 58.9% | 99.4% | 86.8%
